From PubChem BioAssay (NCI)
Compounds without any hit were thinned out: in the full panel of roughly 83,000, 20% have a hit.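 Negative percent growth values reflect cell death: -40 means 40% of the cells present at the start died, and -100 means all died.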 Calls of active or inactive are those of the source. Rule for the calls: active = growth percent below 10; inactive = the rest.

Test system: K-562 leukemia
Test: NCI-60 one-dose screen, 48 h (100 = growth as untreated, 0 = no growth, -100 = all killed)
Conditions: 10 µM unless noted

SMILES	growth
COc1ccc(/C=C/C(=O)/C=C(/C=C/c2ccc(OC)c(OC)c2)OB(F)F)cc1OC	17.4% (inactive)
COc1cc(/C=C/C(=O)/C=C/c2cc3ccc(Cl)cc3[nH]c2=O)ccc1O	23.2% (inactive)
CCCCn1c(=O)c(/C=C/C(=O)/C=C/c2cc3ccccc3n(CCCC)c2=O)cc2ccccc21	3.37% (active)
COc1ccc(-c2nc(C#N)c(NCC(c3ccco3)N3CCCC3)o2)cc1 (stereo not drawn)	20.6% (inactive)
N#C/C(=C/c1ccc(O)c([N+](=O)[O-])c1)c1nc(-c2ccc([N+](=O)[O-])cc2)cs1	19.5% (inactive)
C=C1C(=O)O[C@H]2[C@H]1CC/C(COC(=O)CCCCC(=O)OC/C1=C/CC[C@@]3(C)O[C@H]3[C@H]3OC(=O)C(=C)[C@@H]3CC1)=C\CC[C@@]1(C)O[C@@H]21	9% (active)
CCOC(=O)c1c(C(F)(F)F)n([O-])c2ccc(Cl)cc2[n+]1=O	-57.7% (active)
COc1ccc(-c2nc(C#N)c(NCC(c3ccc(Cl)cc3)N3CCCCC3)o2)cc1 (stereo not drawn)	76.7% (inactive)
O=CN1N=C(c2ccc(Cl)cc2)CC1c1cccc(Nc2ccnc3cc(C(F)(F)F)ccc23)c1 (stereo not drawn)	24.9% (inactive)
O=C(CCCCCCCCC(=O)Nc1cccc(C2=NCCN2)c1)Nc1cccc(C2=NCCN2)c1	73.1% (inactive)
CCOC(=O)C1CCN(S(=O)(=O)/N=C2/NC(=O)NC2=C(Cl)Cl)CC1	-15.7% (active)
S=c1ssnc1-c1cc2ccccc2o1	55.7% (inactive)
NS(=O)(=O)c1ccc(C2C3=C(CCCC3=O)OC3=C2C(=O)c2ccccc2C3=O)cc1 (stereo not drawn)	-43.3% (active)
C=C1C(=O)O[C@H]2[C@H]1CCC(/C=N/c1ncc(Br)cc1N)=C\CC[C@@]1(C)O[C@@H]21	2.64% (active)
C#Cc1ccccc1NC(=O)c1sc2nc3c(cc2c1N)CCCCC3	90.5% (inactive)
NS(=O)(=O)c1ccc(-n2nc(-c3ccccc3)ccc2=O)cc1	89.3% (inactive)
COc1ccc(-c2nnc(N3CCN(C(=O)CN4CCN(c5ccc(OC)cc5)CC4)CC3)nc2-c2ccc(OC)cc2)cc1	-56.7% (active)
N#Cc1ccc(Oc2ccc3ccc(=O)oc3c2)cc1	79% (inactive)
CC1CCCN(CCCCCOc2ccc3oc4ccccc4c(=O)c3c2)C1 (stereo not drawn)	17.3% (inactive)

SMILES	growth
CS(=O)(=O)O[C@@H]1C(=O)N(c2cc3c4ccccc4ccc3c3ccccc23)[C@H]1c1ccc(F)cn1	10.3% (inactive)
C=C1C(=O)O[C@H]2[C@H]1CC/C(C=Nc1c(N)cc(F)cc1Br)=C\CC[C@@]1(C)O[C@@H]21	20.3% (inactive)
Cc1ccc(SC2c3ccc(C)cc3Oc3nc(N)c(C#N)c(N)c32)cc1 (stereo not drawn)	4.29% (active)
O=C(Nc1nccs1)c1noc2ccccc12	87.7% (inactive)
C=C(C)[C@@H]1CC[C@]2(C(=O)OCCCC[P+](c3ccccc3)(c3ccccc3)c3ccccc3)CC[C@]3(C)[C@H](CC[C@@H]4[C@@]5(C)CC[C@H](OC(=O)C(Cl)Cl)C(C)(C)[C@@H]5CC[C@]43C)[C@@H]12	-35.9% (active)
Cc1cc2ccccc2c[n+]1CC(=O)c1ccc(-c2ccccc2)cc1	11% (inactive)
O=C1Nc2ccc(Cl)cc2/C1=N/c1nc(-c2ccc(F)cc2)cs1	14.6% (inactive)
COc1cc(/C=N/Nc2nc(-c3ccc(F)cc3)c(C#N)c(N3CCOCC3)n2)ccc1O	85.3% (inactive)
C=C(C)[C@@H]1CC[C@]2(C(=O)N=C=S)CC[C@]3(C)[C@H](CC[C@@H]4[C@@]5(C)CCC(=O)C(C)(C)[C@@H]5CC[C@]43C)[C@@H]12	18.8% (inactive)
CC1(C)[C@@H](O)CC[C@]2(C)[C@H]3CC[C@@H]4[C@H]5[C@H](c6cn(-c7ccccc7)nn6)CC[C@]5(CO)CC[C@@]4(C)[C@]3(C)CC[C@@H]12	79.2% (inactive)
COc1cc(/C=C/C(=O)c2ccc(NC(=O)CSc3nnc(-c4cc(OC)c(OC)c(OC)c4)n3-c3ccccc3)cc2)cc(OC)c1OC	6.66% (active)
O=c1c2ccccc2n(CC(O)CN2CCCC2)c2c(Br)cccc12 (stereo not drawn)	92.9% (inactive)
COc1cc(-c2cn(-c3ccc(Cl)c(Cl)c3)c(=O)[nH]2)cc(OC)c1OC	84.3% (inactive)
COC(=O)c1ccc2c(c1)n(Cc1ccc3ccccc3c1)c[n+]2Cc1ccc2ccccc2c1	20.6% (inactive)
O=C1NN(c2ccccc2)C(c2ccc(Cl)cc2)N2CCC[C@H]12 (stereo partly drawn)	97% (inactive)
Nc1ccccc1NS(=O)(=O)c1ccc(Cl)cc1	95.9% (inactive)
CCCCCCN1C(=O)CN=C1Nc1ccc2cc3ccc(NC4=NCC(=O)N4CCCCCC)cc3nc2c1	-12.1% (active)
Nc1n[nH]c2cccc(C#Cc3cccc(NC(=O)c4cc(N5CCOCC5)cc(C(F)(F)F)c4)c3)c12	4.32% (active)
Cc1cnc(SCc2ccc(Cl)cc2Cl)nc1Nc1ccc(Cl)c(Cl)c1	69.3% (inactive)
